Reference: PubChem BioAssay (NCI)
Where “and” joins values, the source holds several entries; their conditions need not be identical. Equal values may be shown once. The panel holds about 83,000 compounds, 20% with a hit somewhere; the sample as a whole holds those more often.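 Step 1: grow cells in 96-well plates. Step 2: add test compound at a single concentration. Step 3: incubate 48 h. Step 4: record percent growth.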 Values without a mark were called inactive. Calls of active or inactive are those of the source. Rule for the calls: active = growth percent below 10; inactive = the rest.

test system: UO-31 renal; experiment: NCI-60 one-dose screen, 48 h (100 = growth as untreated, 0 = no growth, -100 = all killed); details: 10 µM unless noted

| Structure (SMILES) | growth |
| --- | --- |
| N#Cc1ccc(/C=C/C(=O)c2ccccc2)cc1 | -37.5% (active) |
| COc1ccc(COC=O)cc1 | 92.5% |
| O=[N+]([O-])c1ccc(N/N=C/C2CCCCCC2)c([N+](=O)[O-])c1 | 61.2% |
| COC(=O)C(Cc1cn(C(C)=O)c2ccccc12)P(=O)(OC)OC (stereo not drawn) | 74.8% |
| CCOCCC(=O)O | 102% |
| Cc1ccc(N)cc1S(=O)(=O)O | 84.4% and 91.5% |
| CCOC(=O)c1ccc(C(=N)N)cc1 | 91.8% |
| Cc1cc(-c2ccc(N=Nc3c(C)nn(-c4ccc(S(=O)(=O)O)cc4)c3O)c(C)c2)ccc1N=Nc1ccc(O)c(C(=O)O)c1 | 69.1% |
| CC(=O)c1cccc(OC(=O)c2ccccc2)c1 | 103% |
| O=C(O)/C=C/C=C/c1ccccc1 | 93.1% and 88.4% |
| CCOC(=N)c1ccc(C(=N)OCC)cc1 | 95.1% |
| CN(C)C(=N)N=C(N)N | 91.5% and 106% |
| N=C(N=C(N)N)N1CCOCC1 | 83.8% and 85% |
| COc1cc([C@@H]2c3cc4c(cc3[C@H](O)[C@H]3COC(=O)[C@@H]23)OCO4)cc(OC)c1OC | 23.3% and 36.9% |
| O=C1C=CC(=O)N1Cc1ccco1 | 62.6% |
| S=c1ccc2ccccc2[nH]1 | 88.2% and 80.9% |
| Clc1ccc(/C=C/c2ccc3ccccc3n2)cc1 | 69.7% and 68.4% and 58.1% |
| COc1ccc(CCl)c(C)c1OC | 89.7% |
| O=C1c2ccccc2C(c2ccccc2)C1c1ccccc1 (stereo not drawn) | 79.4% |
| COc1ccc2oc3c(ccc[n+]3C)c(=O)c2c1 | 91.9% |

| Structure (SMILES) | growth |
| --- | --- |
| CCc1ccccc1-n1[nH]c(C)c(C=N)c1=O | 90% |
| C/C=C/C(=O)OCCCCCCCCCCCC | 109% |
| N#Cc1c[nH]n2ccnc12 | 94.7% |
| CCCCCc1cc[n+](CC(=O)c2ccccc2)cc1 | 85.6% and 91.3% |
| O=[N+]([O-])c1ccc(N2CCN=N2)cc1 | 64.3% |
| CCOc1ccc(/C=C\C(=O)O)cc1 | 98.7% |
| O=C(c1ccc(Cl)cc1)C1C(c2ccccc2)C1[N+](=O)[O-] (stereo not drawn) | 74.8% |
| CNc1ccc(O)cc1 | 82.4% and 95.4% |
| O=C1c2cccnc2-c2ncccc21 | 97.1% [100 µM] |
| Cc1c(Cl)cc(Cl)c(N)c1Cl | 92.6% |
| Cc1cc(NC(=O)NC(=O)c2ccccc2N(C)C)ccc1Oc1ncc(Br)cn1 | 24.2% and 56.1% |
| CC(C)(C)C1=CC(=O)C(C(C)(C)C)=CC1=O | 93.1% and 91.5% |
| OCc1ccccc1F | 84.7% |
| O=C(O)C1CSCN1 (stereo not drawn) | 81.3% and 88.6% |
| O=[N+]([O-])c1cccc(N=Cc2ccccc2)c1 | 90.8% |
| Cc1cc(O)c(C(C)C)cc1N=O | 106% and 92.5% |
| CS(=O)(=O)OCC1NC(=O)C(COS(C)(=O)=O)NC1=O (stereo not drawn) | 91.7% and 94.1% |
| CCCC(=O)Oc1ccc2ccccc2c1 | 76.8% |
| O=C(O)c1cccc(Br)c1 | 68.5% and 88.8% |

test system: TK-10 renal; experiment: as above; details: 10 µM unless noted

| Structure (SMILES) | growth |
| --- | --- |
| N#Cc1ccc(/C=C/C(=O)c2ccccc2)cc1 | 98.9% and 55.8% |
| COc1ccc(COC=O)cc1 | 103% |
| O=[N+]([O-])c1ccc(N/N=C/C2CCCCCC2)c([N+](=O)[O-])c1 | 118% |
| COC(=O)C(Cc1cn(C(C)=O)c2ccccc12)P(=O)(OC)OC (stereo not drawn) | 100% |
| CCOCCC(=O)O | 103% |
| Cc1ccc(N)cc1S(=O)(=O)O | 75% and 135% |
| CCOC(=O)c1ccc(C(=N)N)cc1 | 105% |
| Cc1cc(-c2ccc(N=Nc3c(C)nn(-c4ccc(S(=O)(=O)O)cc4)c3O)c(C)c2)ccc1N=Nc1ccc(O)c(C(=O)O)c1 | 141% |
| CC(=O)c1cccc(OC(=O)c2ccccc2)c1 | 106% |
| O=C(O)/C=C/C=C/c1ccccc1 | 97.3% and 106% |
| CCOC(=N)c1ccc(C(=N)OCC)cc1 | 96.6% |
| CN(C)C(=N)N=C(N)N | 119% and 149% |
| N=C(N=C(N)N)N1CCOCC1 | 103% and 97.9% |
| COc1cc([C@@H]2c3cc4c(cc3[C@H](O)[C@H]3COC(=O)[C@@H]23)OCO4)cc(OC)c1OC | 21.1% and 69.2% |
| O=C1C=CC(=O)N1Cc1ccco1 | 94.4% |
| S=c1ccc2ccccc2[nH]1 | 105% and 108% |
| Clc1ccc(/C=C/c2ccc3ccccc3n2)cc1 | 15.3% and 132% and 86.7% |
| COc1ccc(CCl)c(C)c1OC | 102% |
| O=C1c2ccccc2C(c2ccccc2)C1c1ccccc1 (stereo not drawn) | 124% |
| COc1ccc2oc3c(ccc[n+]3C)c(=O)c2c1 | 97.6% |

| Structure (SMILES) | growth |
| --- | --- |
| CCc1ccccc1-n1[nH]c(C)c(C=N)c1=O | 103% |
| C/C=C/C(=O)OCCCCCCCCCCCC | 92.8% |
| N#Cc1c[nH]n2ccnc12 | 103% |
| CCCCCc1cc[n+](CC(=O)c2ccccc2)cc1 | 120% and 101% |
| O=[N+]([O-])c1ccc(N2CCN=N2)cc1 | 85.5% |
| CCOc1ccc(/C=C\C(=O)O)cc1 | 109% |
| O=C(c1ccc(Cl)cc1)C1C(c2ccccc2)C1[N+](=O)[O-] (stereo not drawn) | 95.1% |
| CNc1ccc(O)cc1 | 144% and 121% |
| O=C1c2cccnc2-c2ncccc21 | 97.1% [100 µM] |
| Cc1c(Cl)cc(Cl)c(N)c1Cl | 109% |
| Cc1cc(NC(=O)NC(=O)c2ccccc2N(C)C)ccc1Oc1ncc(Br)cn1 | 36.5% and 63.1% |
| CC(C)(C)C1=CC(=O)C(C(C)(C)C)=CC1=O | 102% and 94.6% |
| OCc1ccccc1F | 107% |
| O=C(O)C1CSCN1 (stereo not drawn) | 103% and 109% |
| O=[N+]([O-])c1cccc(N=Cc2ccccc2)c1 | 94.2% |
| Cc1cc(O)c(C(C)C)cc1N=O | 101% and 99.7% |
| CS(=O)(=O)OCC1NC(=O)C(COS(C)(=O)=O)NC1=O (stereo not drawn) | 130% and 138% |
| CCCC(=O)Oc1ccc2ccccc2c1 | 103% |
| O=C(O)c1cccc(Br)c1 | 108% and 93.6% |
